Bioassay records (PubChem)
The list is not random: actives were taken first. Their share in the collection is about 0.92%.
LAP4-GFP MLPCN = modulators of LAP4-GFP expression in yeast, primary screen, S. cerevisiae, multiplex flow cytometry, MLPCN library | 3 h; median GFP as percent of DMSO wells | GFP response vs DMSO, % at 10 µM | 320,000 compounds, 0.34% hits;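 active means GFP response vs DMSO above a set limit, about the screen mean plus 3 SD, cut at about 150% in these data; inconclusive means under 70 cell events counted for the yeast strain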
CIT2 TOR yeast = modulators of CIT2-GFP expression in yeast, primary screen, S. cerevisiae, GFP fusion, multiplex flow cytometry, MLPCN library | S. cerevisiae CIT2-GFP strain, 3 h; 100 means same as DMSO wells | GFP response vs DMSO, % at 10 µM | 320,000 compounds, 0.065% hits | AID 2029, 2009;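 active means GFP response relative to DMSO above a set limit, near the screen mean plus 3 SD, cut at about 150% in these data; inconclusive means Fewer than 70 cells measured for a yeast strain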;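 further: ratio of well median GFP fluorescence to mean of DMSO wells on the plate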
MEP2 TOR yeast = modulators of MEP2-GFP levels in yeast, primary screen, S. cerevisiae, multiplex flow cytometry, MLPCN library; S. cerevisiae MEP2-GFP strain, 3 h; 100% = DMSO control level; GFP response vs DMSO, % at 10 µM; 330,000 compounds, 0.51% hits; AID 2016, 2009;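 active means GFP response versus DMSO above a set limit, roughly screen mean plus 3 SD, cut at about 180% in these data; inconclusive means fewer than 70 cells counted for a yeast strain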;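 further: median GFP fluorescence of the barcode-gated MEP2-GFP cells per well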
RPL19A-GFP yeast = RPL19A-GFP expression modulators in yeast, primary screen, cell-based, S. cerevisiae, multiplex flow cytometry, MLPCN; S. cerevisiae RPL19A-GFP strain, 3 h; hits give low values; percent response vs DMSO, % at 10 µM; 330,000 compounds, 0.3% hits;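 active means percent response vs DMSO below 50%; inconclusive means fewer than 70 events counted for the yeast strain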;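 further: median channel GFP fluorescence of the barcoded RPL19A-GFP strain; ratio of sample median GFP to plate DMSO average so 100% = DMSO; lower means less RPL19A-GFP as with rapamycin TOR inhibition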
AGP1 TOR yeast = modulators of AGP1-GFP expression in yeast TOR pathway, primary screen, cell-based, multiplex flow cytometry, S. cerevisiae, MLPCN library. 3 h; GFP as percent of DMSO wells. 320,000 compounds, 0.02% hits. AID 2066, 2009. GFP response vs DMSO, % at 10 µM;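 active means GFP response relative to DMSO above a set limit, near screen average plus 3 SD, cut at about 150% in these data; inconclusive means fewer than 70 cells counted for the yeast strain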;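 further: median GFP channel fluorescence of the gated AGP1 strain per well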
LAP4 cherry2 = LAP4-GFP expression modulators in yeast, confirmation, cell-based, second cherry pick, flow cytometry. 590 compounds, 20% hits. S. cerevisiae LAP4-GFP strain, 3 h. GFP response vs DMSO, % at 10 µM. shares compounds with LAP4-GFP MLPCN. AID 2621, 2010;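 active means GFP signal as percent of the solvent control above about 150%, meaning raised reporter expression, limit read from the data; inconclusive means fewer than 70 cells counted in the well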;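 further: ratio of well median GFP fluorescence to plate DMSO mean so 100% = DMSO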
MEP2 cherry2 = modulators of MEP2-GFP levels in yeast, confirmation, S. cerevisiae, flow cytometry GFP, second cherry picks; S. cerevisiae MEP2-GFP strain, 3 h; AID 2622, 2010; 590 compounds, 10% hits; GFP response vs DMSO, % at 10 µM; shares compounds with LAP4-GFP MLPCN;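 active means GFP signal above 150% of the solvent control wells, that is a rise of more than half; inconclusive means fewer than 70 yeast cells counted in the well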;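 further: median channel GFP fluorescence of all gated yeast cells per well; ratio of median GFP to plate DMSO average so 100% = DMSO level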
RPL19A-GFP pick2 = RPL19A-GFP modulators in TOR pathway yeast, confirmation, cell-based, S. cerevisiae, flow cytometry, second cherry pick; GFP response vs DMSO, % at 10 µM; 590 compounds, 3% hits; S. cerevisiae RPL19A-GFP strain, 3 h; hits give low values; 100% means same as DMSO wells; AID 2623, 2010; shares compounds with LAP4-GFP MLPCN;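 active means under 65% GFP response relative to DMSO; inconclusive means yeast strain with under 70 measured events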;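 further: median GFP channel fluorescence per well over the all cells gate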
CIT2-GFP pick2 = modulators of CIT2-GFP expression in yeast, confirmation, flow cytometry, second cherry pick, single plex; 590 compounds, 8% hits; S. cerevisiae CIT2-GFP strain, 3 h; DMSO control wells read 100%; shares compounds with LAP4-GFP MLPCN; GFP response vs DMSO, % at 10 µM;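 active means GFP response vs DMSO above about 150%, limit read from the data; inconclusive means fewer than 70 events counted for a yeast strain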;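 further: median green fluorescence per well over all gated yeast cells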
AGP1 GFP CP2 = AGP1-GFP expression modulators, hit retest, confirmation, cell-based, flow cytometry, S. cerevisiae, cherry pick set 2. 590 tested, under 10 active. shares compounds with LAP4-GFP MLPCN. percent response vs DMSO, % at 10 µM. S. cerevisiae AGP1-GFP strain, 3 h;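 active means over 150 percent of DMSO response; inconclusive means yeast strain measured with under 70 events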;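 further: median GFP channel fluorescence over all cells without mother daughter split; sample median GFP divided by mean DMSO control so 100% equals DMSO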
Yeast autofluor = compound autofluorescence in yeast s288c, dose response, artefact control for yeast TOR pathway GFP screen, s288c strain | fluorescence change (kMESF span) at 33 µM | 610 tested, under 10 active | shares compounds with LAP4-GFP MLPCN | S. cerevisiae s288c, 520 nm autofluorescence, flow cytometry, 3 h; hits give high values; zero means same as solvent-only cells;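 active means fluorescence span over the dose series, or activity score, above about 33, limit read from the data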
* = called active by the depositor; [ ] = another dose, or the depositor's remark.

CC(C)N1OC2CC1c1nc3ccccc3n1C2 (centres undefined) was read as LAP4-GFP MLPCN 131, CIT2 TOR yeast 99, MEP2 TOR yeast 97, RPL19A-GFP yeast 100 and AGP1 TOR yeast 90.
For Nc1c(C(=O)NCC2CCCO2)c2nc3ccccc3nc2n1Cc1ccco1 (centres undefined) the results were LAP4-GFP MLPCN 99, CIT2 TOR yeast inconclusive, MEP2 TOR yeast 518*[may fluoresce violet], RPL19A-GFP yeast 97 and AGP1 TOR yeast 18.
O=c1c2ccccc2nc(-c2ccccc2)n1-c1ccccc1 was read as LAP4-GFP MLPCN 100, CIT2 TOR yeast 96, MEP2 TOR yeast 88, RPL19A-GFP yeast 98 and AGP1 TOR yeast 96.
`O=c1c2ccccc2[se]n1-c1ccccc1` gave LAP4-GFP MLPCN inconclusive, CIT2 TOR yeast inconclusive, MEP2 TOR yeast 157, RPL19A-GFP yeast 39*[may fluoresce violet] and AGP1 TOR yeast inconclusive.
For O=C1NC(=O)C(=Cc2ccc(-c3ccc(Cl)cc3)o2)C(=O)N1 the results were LAP4-GFP MLPCN 263*, CIT2 TOR yeast 57, MEP2 TOR yeast 90, RPL19A-GFP yeast 71, AGP1 TOR yeast 66, LAP4 cherry2 198*, MEP2 cherry2 123, RPL19A-GFP pick2 84, CIT2-GFP pick2 103, AGP1 GFP CP2 89 and Yeast autofluor 0.5.
`O=C1NC(=O)C(=Cc2ccc(-c3ccc(S(=O)(=O)N4CCOCC4)cc3)o2)C(=O)N1` gave LAP4-GFP MLPCN 108, CIT2 TOR yeast 72, MEP2 TOR yeast 91, RPL19A-GFP yeast 96 and AGP1 TOR yeast 89.
For O=C1C(=O)c2ccccc2-c2ccccc21 the results were LAP4-GFP MLPCN 105, CIT2 TOR yeast 81, MEP2 TOR yeast 99, RPL19A-GFP yeast 95, AGP1 TOR yeast 77 and Yeast autofluor 2.1.
C/C(=C\c1ccc(N(C)C)cc1)[N+](=O)[O-] was read as LAP4-GFP MLPCN 155*, CIT2 TOR yeast 100, MEP2 TOR yeast 102, RPL19A-GFP yeast 102, AGP1 TOR yeast 102, LAP4 cherry2 103, MEP2 cherry2 93, RPL19A-GFP pick2 98, CIT2-GFP pick2 111 and AGP1 GFP CP2 99.
Screening C[C@]12CCC(=O)C(O)=C1CC[C@@H]1[C@@H]2CC[C@]2(C)C(=O)CC[C@@H]12 returned LAP4-GFP MLPCN 454*[may fluoresce red], CIT2 TOR yeast 78, MEP2 TOR yeast 90, RPL19A-GFP yeast inconclusive and AGP1 TOR yeast 80.
Screening O=C(C1CCN(S(=O)(=O)c2ccccc2)CC1)N1CCC2(CC1)OCCO2 returned LAP4-GFP MLPCN 110, CIT2 TOR yeast inconclusive, MEP2 TOR yeast 333*[may fluoresce violet], RPL19A-GFP yeast 67 and AGP1 TOR yeast 29.
